Data taken from the supplement of paper PMC8728848.
Shown is part of a subset that was picked to be rich in the strongest signals.

How the values were obtained:
Test in all cases: glycan array binding signal (z-score within array); higher = stronger binding
Details in all cases: glycan notation: IUPAC condensed, linker removed
[1] = biological target: GlcNAc(b1-2)Man(a1-3)[GlcNAc(b1-4)][GlcNAc(b1-2)Man(a1-6)]Man(b1-4)GlcNAc(b1-4)[Fuc(a1-6)]GlcNAc
Procedure, shortened: (§1)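 Glycan array binding is given as a within-array Z-score, which can be read as non-binding when negative. The arrays, 3228 of them, came from the Consortium for Functional Glycomics database and were retained only where the protein sequence was available. Z-scores were averaged across arrays of the same protein sequence at different concentrations or buffers and across linkers.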

[2] = biological target: GlcNAc(b1-3)Gal(b1-4)GlcNAc(b1-2)[GlcNAc(b1-3)Gal(b1-4)GlcNAc(b1-6)]Man(a1-6)[GlcNAc(b1-3)Gal(b1-4)GlcNAc(b1-2)Man(a1-3)]Man(b1-4)GlcNAc(b1-4)GlcNAc
Procedure, shortened: as §1

[3] = biological target: GlcNAc(b1-3)Gal(b1-4)GlcNAc(b1-3)Gal(b1-4)GlcNAc
Procedure, shortened: as §1

[4] = biological target: GlcNAc(b1-3)Gal(b1-4)GlcNAc(b1-3)Gal(b1-4)GlcNAc(b1-3)Gal(b1-4)GlcNAc(b1-3)Gal(b1-4)GlcNAc(b1-2)Man(a1-3)[GlcNAc(b1-3)Gal(b1-4)GlcNAc(b1-3)Gal(b1-4)GlcNAc(b1-3)Gal(b1-4)GlcNAc(b1-3)Gal(b1-4)GlcNAc(b1-2)Man(a1-6)]Man(b1-4)GlcNAc(b1-4)[Fuc(a1-6)]GlcNAc
Procedure, shortened: as §1

[5] = biological target: GlcNAc(b1-3)Gal(b1-4)GlcNAc(b1-3)[GlcNAc(b1-3)Gal(b1-4)GlcNAc(b1-3)]GalNAc
Procedure, shortened: as §1

[6] = biological target: GlcNAc(b1-3)Gal(b1-4)GlcNAc(b1-6)[Gal(b1-3)]GalNAc
Procedure, shortened: as §1

GlcNAc(b1-3)Man = biological target: GlcNAc(b1-3)Man
Procedure, shortened: as §1

[7] = biological target: Man(a1-2)Man(a1-3)[Man(a1-2)Man(a1-6)]Man
Procedure, shortened: as §1

[8] = biological target: Man(a1-2)Man(a1-3)[Man(a1-2)Man(a1-6)]Man(a1-6)[Man(a1-2)Man(a1-2)Man(a1-3)]Man(b1-4)GlcNAc(b1-4)GlcNAc
Procedure, shortened: as §1

[9] = biological target: Man(a1-2)Man(a1-6)[Man(a1-3)]Man(a1-6)[Man(a1-2)Man(a1-2)Man(a1-3)]Man
Procedure, shortened: as §1

[10] = biological target: Man(a1-3)[Man(a1-6)]Man(b1-4)GlcNAc(b1-4)GlcNAc
Procedure, shortened: as §1

[11] = biological target: Man(a1-3)[Man(a1-6)]Man(b1-4)GlcNAc(b1-4)[Fuc(a1-6)]GlcNAc
Procedure, shortened: as §1

Neu5Ac(a2-3)Gal = biological target: Neu5Ac(a2-3)Gal
Procedure, shortened: as §1

[12] = biological target: Neu5Ac(a2-3)Gal(b1-3)GalNAc
Procedure, shortened: as §1

[13] = biological target: Neu5Ac(a2-3)Gal(b1-3)GlcNAc(b1-3)Gal(b1-3)GlcNAc
Procedure, shortened: as §1

[14] = biological target: Neu5Ac(a2-3)Gal(b1-4)GlcNAc(b1-2)Man
Procedure, shortened: as §1

[15] = biological target: Neu5Ac(a2-3)Gal(b1-4)GlcNAc(b1-3)Gal(b1-4)GlcNAc(b1-6)[Gal(b1-3)]GalNAc
Procedure, shortened: as §1

[16] = biological target: Neu5Ac(a2-3)Gal(b1-4)GlcNAc(b1-6)[Neu5Ac(a2-3)Gal(b1-3)]GalNAc
Procedure, shortened: as §1

[17] = biological target: Neu5Ac(a2-3)Gal(b1-4)[Fuc(a1-3)]GlcNAc(b1-3)GalNAc
Procedure, shortened: as §1

[18] = biological target: Neu5Ac(a2-3)Gal6S(b1-4)GlcNAc
Procedure, shortened: as §1

[19] = biological target: Neu5Ac(a2-3)[GalNAc(b1-4)]Gal(b1-4)GlcNAc
Procedure, shortened: as §1

[20] = biological target: Neu5Ac(a2-6)Gal(b1-4)GlcNAc(b1-2)Man(a1-3)Man(b1-4)GlcNAc(b1-4)GlcNAc
Procedure, shortened: as §1

[21] = biological target: Neu5Ac(a2-6)Gal(b1-4)GlcNAc(b1-2)Man(a1-3)[GlcNAc(b1-2)Man(a1-6)]Man(b1-4)GlcNAc(b1-4)GlcNAc
Procedure, shortened: as §1

[22] = biological target: Neu5Ac(a2-6)Gal(b1-4)GlcNAc(b1-2)Man(a1-6)Man(b1-4)GlcNAc(b1-4)GlcNAc
Procedure, shortened: as §1

[23] = biological target: Neu5Ac(a2-6)Gal(b1-4)GlcNAc(b1-2)Man(a1-6)[Man(a1-3)]Man(b1-4)GlcNAc(b1-4)GlcNAc
Procedure, shortened: as §1

[24] = biological target: Neu5Ac(a2-6)Gal(b1-4)GlcNAc(b1-6)[Gal(b1-3)]GalNAc
Procedure, shortened: as §1

[25] = biological target: Neu5Ac(a2-6)GlcNAc(b1-4)GlcNAc(b1-4)GlcNAc
Procedure, shortened: as §1

Neu5Ac(b2-6)GalNAc = biological target: Neu5Ac(b2-6)GalNAc
Procedure, shortened: as §1

[26] = biological target: Neu5Gc(a2-8)Neu5Gc(a2-3)Gal(b1-4)GlcNAc(b1-3)Gal(b1-4)GlcNAc
Procedure, shortened: as §1

B1: AidA (Burkholderia cenocepacia) (protein)
chain: MSRVTDVLVSFDTETILKKYPNPSKNPAAPTLIDWRYVYMVTNQDNVISGQAGGELDLKAQVGDLIRWRETSLSLGFENQVVFYKFIGNVGNDLISTPTPRVAEASIPVPNTSKPEVPTCQKVANYYWSSECLKVGRVTYHFQFQIIDRNCQSQGCFSWDPFISIHN
glycan array binding signal (z-score) [1]: -0.375 | glycan array binding signal (z-score) [2]: 2.61 | glycan array binding signal (z-score) [3]: 0.86 | glycan array binding signal (z-score) [4]: -0.735 | glycan array binding signal (z-score) [5]: -0.928 | glycan array binding signal (z-score) [6]: -0.57 | glycan array binding signal (z-score) (GlcNAc(b1-3)Man): -0.022 | glycan array binding signal (z-score) [7]: -0.113 | glycan array binding signal (z-score) [8]: 0.274 | glycan array binding signal (z-score) [9]: -0.364 | glycan array binding signal (z-score) [10]: -0.131 | glycan array binding signal (z-score) [11]: 1.97 | glycan array binding signal (z-score) (Neu5Ac(a2-3)Gal): -0.347 | glycan array binding signal (z-score) [12]: -0.739 | glycan array binding signal (z-score) [13]: -0.146 | glycan array binding signal (z-score) [14]: 1.58 | glycan array binding signal (z-score) [15]: -0.559 | glycan array binding signal (z-score) [16]: -0.108 | glycan array binding signal (z-score) [17]: 1.86 | glycan array binding signal (z-score) [18]: -0.261 | glycan array binding signal (z-score) [19]: -0.388 | glycan array binding signal (z-score) [20]: -0.123 | glycan array binding signal (z-score) [21]: -0.443 | glycan array binding signal (z-score) [22]: -0.428 | glycan array binding signal (z-score) [23]: 0.17 | glycan array binding signal (z-score) [24]: -0.153 | glycan array binding signal (z-score) [25]: -0.74 | glycan array binding signal (z-score) (Neu5Ac(b2-6)GalNAc): 0.412 | glycan array binding signal (z-score) [26]: -0.459
